Screens from PubChem BioAssay.
Pol eta inh-1: DNA polymerase eta (human) inhibition; Q9Y253; recombinant Pol eta, fluorescent DNA replication assay; Potency, µM (top dose mostly 114 µM), for inactives: top-dose activity change, negative = inhibition, most hits filed as inhibitors; 390,000 compounds, 1.2% hits; also: potency is read from the fitted curve at half-maximal effect; % is scaled to controls: 0 for no effect and ±100 for the full control effect
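Pol eta (10 nM) was preincubated with compounds for 15 min at room temperature, after which fluorescent replication substrate (50 nM final) was added to start the reaction. Fluorescence was read kinetically at 0 and 10 min.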
POLB inh: blocks human DNA polymerase beta activity; P06746; Pol beta primer extension/strand displacement, fluorescence kinetic; Potency, µM (top dose mostly 114 µM), without a hit: top-dose activity change, negative = inhibition, usual class: inhibitors; 340,000 compounds, 1.3% hits; also: potency is read from the fitted curve at half-maximal effect; % is scaled to controls: 0 for no effect and ±100 for the full control effect
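10 nM enzyme + cpd, 15 min RT; start with substrate 50 nM final; read 0 min and after 10 min RT. Corrected, normalized data; 4-parameter Hill curve fit.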
Pol kappa inh-1: DNA polymerase kappa (human) inhibition | purified Pol kappa, fluorescent DNA synthesis assay, 10 min | 400,000 compounds, 0.53% hits | Q9UBT6 | AID 588579 | Potency, µM (top dose mostly 107 µM), without a hit: at the top dose activity, negative = inhibition, actives largely listed as inhibitors; also: potency is read from the fitted curve at half-maximal effect; % is scaled to controls: 0 for no effect and ±100 for the full control effect
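First, compounds were pin-transferred onto 10 nM Pol kappa. After 15 min at room temperature, substrate was added to 50 nM final. Fluorescence was then measured kinetically at 0 and 10 min.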
Pol iota inh: blocks human DNA polymerase iota activity; Q9UNA4; Pol iota fluorescent replication assay, 10 min; Potency, µM (doses to about 115 µM), for inactives: at the top dose activity, negative = inhibition, actives largely listed as inhibitors; 390,000 compounds, 1% hits; AID 588590; also: potency is read from the fitted curve at half-maximal effect
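Fluorescent replication assay read twice, at 0 min and 10 min after adding 50 nM (final) substrate. Enzyme (10 nM) and compounds were first incubated 15 min at room temperature; enzyme-free buffer wells were negative controls.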
WRN inhibitor: WRN helicase (human) inhibition; WRN helicase unwinding, fluorescent forked duplex, kinetic; Potency, µM (series often up to 114 µM), inactives show top-dose activity change, negative = inhibition, most hits filed as inhibitors; 360,000 compounds, 0.46% hits; AID 651768; also: potency is read from the fitted curve at half-maximal effect; % is scaled to controls: 0 for no effect and ±100 for the full control effect; nearly all actives have a fitted effect of over 55% in size
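Kinetic fluorescence helicase assay: unwinding of a quenched forked DNA duplex (100 nM final) with 2 mM ATP final raises red fluorescence (525/598 nm). Compounds sat 15 min at room temperature with 20 nM WRN beforehand.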
POLI cherry-pick: Confirm cherry-picked inhibitors of human polymerase iota. shares compounds with Pol kappa inh-1. Pol iota primer extension, TAMRA/BHQ fluorescence. Potency, µM, hits mostly inhibitors. 1,500 compounds, 77% hits; also: potency is read from the fitted curve at half-maximal effect
GALK confirm: galactokinase (human) inhibition, confirmation; Potency, µM (titrated, usually from 115 µM), inactives show at the top dose activity, negative = inhibition, actives largely listed as inhibitors; AID 2015; 150 compounds, 70% hits; shares compounds with Pol eta inh-1; purified GALK, Kinase-Glo ATP depletion luminescence
Redox cycling: generates H2O2 by redox cycling, flagging GALK artifacts. shares compounds with Pol eta inh-1. Phenol red-HRP H2O2 redox cycling, absorbance 600 nm. Potency, µM (top dose mostly 115 µM), for the others: at the highest dose activity change, negative = H2O2 signal, actives largely listed as inhibitors. 150 compounds, 40% hits. AID 2035
HEK293 tox: counter-screen for GALK inhibitors: HEK293 cell cytotoxicity; 170 compounds, 10% hits; HEK-293 viability, ATP luminescence (CellTiter-Glo), 24/48 h; shares compounds with Pol eta inh-1; Potency, µM (titrated, usually from 46.1 µM), without a hit: at the highest dose activity change, negative = cytotoxicity, usual class: inhibitors; also: potency is read from the fitted curve at half-maximal effect; % is scaled to controls: 0 for no effect and ±100 for the full control effect
Pol kappa inh-2: confirmation of human DNA polymerase kappa inhibitors; 920 compounds, 76% hits; Potency, µM, usual class: inhibitors; purified Pol-kappa, fluorescent strand-displacement substrate; shares compounds with Pol eta inh-1; also: potency is read from the fitted curve at half-maximal effect
Pol eta inh-2: Pol eta (human) inhibition, cherry-pick confirmation; shares compounds with Pol eta inh-1; Pol eta primer extension, TAMRA/BHQ fluorescence, 10 min; Potency, µM, hits mostly inhibitors; 2,600 compounds, 64% hits; AID 720502; also: potency is read from the fitted curve at half-maximal effect
* hit, by the source's call; ? = inconclusive; . = no result shown; [ ] = remark or other dose. An excerpt weighted towards active compounds, which were near 2.3% of everything screened. Calls follow the shape of the dose curve; as a rule, active = well fitted curve in the direction sought with a large enough effect; inconclusive = small, poorly fitted or top-dose-only effect, or another doubt; inactive = no such curve, though single readings can be large; an effect the other way counts as inactive or inconclusive.

SMILES | Pol eta inh-1 | POLB inh | Pol kappa inh-1 | Pol iota inh | WRN inhibitor | POLI cherry-pick | Pol eta inh-2 | others
COc1ccc(NC(=O)NNC(=O)c2ccc(-c3ccccc3)cc2)c(OC)c1 | -16% | 1% | -6% | -15% | -27% | . | .
O=C(Nc1ccc(S(=O)(=O)Nc2ncccn2)cc1)c1ccc(N2CCCC2=O)cc1 | 45µM* | ? | -45% | ? | -31%[57.1 µM] | ? | ?
CCOc1ccc(Nc2ccc(N)c(S(=O)(=O)O)c2)cc1 | 11µM* | . | 32µM* | 11µM* | ? | 75* | 38* | Pol kappa inh-2=75*
CCN(c1ccc(OC)cc1)S(=O)(=O)c1nnc(NC(=O)COc2ccc(F)cc2)s1 | ? | -17% | ? | ? | -20% | . | .
O=C(O)c1ccccc1O | -16% | 15% | -1% | 3% | . | . | .
CCOC(=O)c1ccc(N/N=C/c2cc(Br)cc([N+](=O)[O-])c2O)cc1 | 25µM* | -27% | 1% | 100% | -12%[11.6 µM] | 67* | ?
Cc1ccc(C(=O)NNC(=O)CSc2nnc3c(n2)[nH]c2ccc(F)cc23)cc1 | 79µM* | 5µM* | -1% | 11% | -14% | 19* | ? | Pol kappa inh-2=19*
O=C1NN(c2ccc(Cl)cc2)C(=O)/C1=C\c1ccc(-c2cccc(C(=O)O)c2)o1 | 4.5µM* | 10µM* | 20µM* | 8.9µM* | ? | 21* | 17*
CN(CC(=O)Nc1cccc(F)c1)C(=O)c1cccc(-n2cccc2)c1 | 7.9µM* | . | ? | 20µM* | 32µM* | 30* | 76*
COc1ccc(NC(=O)C(=O)NNC(=O)COc2ccc(OC)cc2)cc1 | -7% | 1% | 4% | 18% | -1% | . | .
COc1ccc2[nH]c(=O)cc(C(=O)O)c2c1 | 14µM* | 18µM* | ? | ? | -17%[11.6 µM] | ? | 27* | Pol kappa inh-2=11*
COc1cc(-c2cc(OC)c3c(C)oc(C)c3c(=O)c2)ccc1OC(=O)c1cccc(Cl)c1 | -3% | 15% | -7% | -7% | . | . | .
CCOc1ccc(-n2c(C)cc(/C=N/Nc3nc(C)cc(=O)[nH]3)c2C)cc1 | -1% | 20% | -5% | -9% | -2% | . | .
O=S(=O)(O)CC(S)CS (centres undefined) | . | . | -1%[19.4 µM] | . | . | . | .
